# Compound activity: PubChem BioAssay, Broad Institute
# YB-1 expression – YB-1 expression inhibition; U2OS, qRT-PCR YB-1 vs CDIP delta delta Cp, 16 h; hits give high values; zero = DMSO, each unit about twofold; delta delta Cp (YB-1 minus CDIP) (no concentration beside the values); hit rate 0.37% among 30,000; AID 434959;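 active means delta delta Cp rounded down to an integer at or above 3, about 3 SD of DMSO wells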;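 further: higher means less YB-1 transcript or more CDIP transcript relative to DMSO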
# PD-1 reversal – reversal of PD-1 mediated T-cell inhibition. primary human CD4 T cells, PD-L1 beads, CellTiter-Glo 96 h. activation, % (concentration not given with the values). 29,000 tested, under 10 active. AID 2316; call rule not given here;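 further: 0% = median vehicle wells and 100% = positive control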
# ROS inducer – inducers of reactive oxygen species in cancer cells; U2OS ROS induction, H2DCF-DA fluorescence; ROS induction (% of piperlongumine), % at 10 µM; hit rate 2% among 46,000; in the data active means ROS induction above about 79%, passing the limit was not always enough;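 further: 0% = DMSO vehicle median and 100% = reference compound median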
# Starred values were filed as active, the others as inactive; / = no result shown. Hits are enriched below; roughly 2.3% of the tested compounds scored in any of these assays.
SMILES,YB-1 expression,PD-1 reversal,ROS inducer
CCCc1nnc2c3c4c(sc3ncn12)CCCC4,/,/,16
Cc1cc(Cl)ccc1OCC(=O)Nc1cc(Cl)ccc1C(=O)O,/,2,31
C[C@@H]1CCCCO[C@H](CN(C)S(=O)(=O)c2ccccc2)[C@@H](C)CN([C@H](C)CO)C(=O)c2cc(NC(=O)c3ccncc3)ccc2O1,0.0017,-2,1
N#Cc1c(-c2ccco2)cc(-c2cccs2)nc1OCc1ccc(F)cc1,-0.15,-1,4
CC(C)NC(=O)N(C)C[C@H]1Oc2c(NC(=O)Nc3ccc(F)cc3)cccc2C(=O)N([C@@H](C)CO)C[C@H]1C,4.3*,-5,-14
COC(=O)C1(Cc2ccc(O)c(CC=C(C)C)c2)OC(=O)C(OC)=C1c1ccc(O)c(O)c1 (stereo not given),0.21,2,0
Cc1ccc(-c2nnc(N3CCN(C(=O)CSc4nc5ccccc5o4)CC3)c3ccccc23)cc1,/,0,37
Cn1c(SCC(=O)c2cccc([N+](=O)[O-])c2)nnc1-c1cc2ccccc2o1,/,-6,-3
CCC(C)Nc1cc(C)c(C#N)c2nc3ccccc3n12 (stereo not given),/,/,58
COC(=O)C1(Cc2ccc(O)cc2)OC(=O)C(OC)=C1c1ccc(O)cc1 (stereo not given),4.4*,-1,-5
C[C@@H]1CCCCO[C@H](CN(C)S(=O)(=O)c2ccc(F)cc2)[C@@H](C)CN([C@H](C)CO)C(=O)c2cc(NC(=O)Nc3ccc(F)cc3)ccc2O1,-0.13,-2,54
CCOC(=O)c1sc(COc2ccc(C(C)(C)C)cc2)nc1C,/,/,10
COc1ccc(-c2oc3cc(OC)c(OC)c(O)c3c(=O)c2OC)cc1OC,-0.31,1,82*
C[C@@H]1CCCCO[C@@H](CN(C)S(=O)(=O)c2ccc(Cl)cc2)[C@@H](C)CN([C@H](C)CO)C(=O)c2cc(NS(=O)(=O)c3cccs3)ccc2O1,0.38,-8,94*
C#CCN1C(=O)C(O)(CC(=O)c2ccc(C)o2)c2ccccc21 (stereo not given),/,-1,-13
C[C@@H]1CN([C@@H](C)CO)C(=O)c2cccc(NC(=O)Nc3ccccc3)c2O[C@@H]1CN(C)Cc1ccc(-c2ccccc2)cc1,1.1,0,82*
CCOC(=O)c1ccc(Nc2nnc(CSc3nc(C)cc(C)n3)s2)cc1,/,0,5
Cc1ncsc1CCSc1nc2ccccc2c(=O)n1-c1ccccc1,/,-7,-19
COc1ccc(S(=O)(=O)N(C)C[C@@H]2OCCCC[C@@H](C)Oc3ccc(NS(=O)(=O)c4ccc(F)cc4)cc3C(=O)N([C@H](C)CO)C[C@@H]2C)cc1,-0.24,/,128*
C[C@@H]1CCCCO[C@H](CN(C)S(=O)(=O)c2ccc(F)cc2)[C@@H](C)CN([C@H](C)CO)C(=O)c2cc(NS(=O)(=O)c3ccc(F)cc3)ccc2O1,0.099,/,37
c1ccc2c(c1)[nH]c1nc(SCCN3CCOCC3)nnc12,/,-1,9
CCCNC(=O)Cn1ncn2c(cc3sc(CC)cc32)c1=O,/,/,6
O=C(CCCCCC(=O)N/N=C/c1ccc([N+](=O)[O-])s1)NO,-0.63,/,44
CC(=O)N1c2ccccc2C(C)(c2ccccc2)CC1(C)C (stereo not given),-0.15,-1,27
O=C1O[C@@H](c2ccccc2)[C@@H](c2ccccc2)N2[C@@H](c3ccccc3OCCO)[C@]3(C(=O)Nc4ccccc43)[C@@H](C(=O)N3CCN(c4ncccn4)CC3)[C@H]12,0.33,/,122*
SMILES,YB-1 expression,PD-1 reversal,ROS inducer
C[C@H](CO)N1C[C@H](C)[C@H](CN(C)S(=O)(=O)c2cccs2)Oc2ncc(C#CC(C)(C)O)cc2C1=O,9.9*,/,0
Nc1nc(SCc2nc(-c3ccccc3)no2)[nH]c(=O)c1-c1ccccc1,/,0,106*
COc1ccc(S(=O)(=O)Nc2ccc3c(c2)CC(=O)N([C@H](C)CO)C[C@@H](C)[C@@H](CN(C)CC2CC2)O3)cc1,-0.59,1,2
COC(=O)CN1C(=O)/C(=C\c2ccc(O)cc2)SC1=S,/,/,1
COc1ccc(CN(C)C[C@@H]2Oc3ccc(NC(=O)Nc4ccc(C(F)(F)F)cc4)cc3CC(=O)N([C@H](C)CO)C[C@@H]2C)cc1,9.7*,-1,6
COCCOC(=O)N1C(=O)[C@@]2(c3cc(C#CCCO)ccc31)[C@H](c1ccccc1OCCO)N1[C@H](c3ccccc3)[C@H](c3ccccc3)OC(=O)[C@H]1[C@@H]2C(=O)NC[C@H](O)c1ccccc1,0.35,/,29
CCCCn1nnc2c(=O)oc3ccccc3c21,/,/,187*
Cc1cc(-c2ccccc2)nc(SCc2ccccc2)c1C#N,/,/,2
CCOc1ccccc1NC(=O)c1ccc(Br)cc1,/,/,-5
CCOC(=O)c1c(CN(C)C)n(-c2ccccc2)c2cc(Br)c(OC)cc12,0.016,-3,238*
CC1CCCC2OC2C(=O)c2c(O)cc(O)cc2CC(=O)O1 (stereo not given),0.22,2,-6
C[C@@H]1CN([C@@H](C)CO)C(=O)c2cccc(NC(=O)CCCCCC(=O)Nc3ccccc3N)c2O[C@H]1CN(C)CC1CCCCC1,-0.49,-1,82*
C[C@H](CO)N1C[C@H](C)[C@@H](CN(C)Cc2ccc(Oc3ccccc3)cc2)Oc2c(NS(C)(=O)=O)cccc2C1=O,-0.35,-1,92*
N#Cc1nc(-c2ccccc2F)oc1NCC1CCCO1 (stereo not given),/,/,-6
CC(C)NC(=O)Nc1ccc2c(c1)CC(=O)N([C@@H](C)CO)C[C@H](C)[C@@H](CN(C)C(=O)Nc1ccc(F)cc1)O2,-0.66,0,-15
COC(=O)c1ccc(Cl)c(NC(=O)CN(c2cccc(Cl)c2)S(C)(=O)=O)c1,/,2,1
C=CCNC(=O)[C@H]1[C@@H]2C(=O)O[C@@H](c3ccccc3)[C@@H](c3ccccc3)N2[C@@H](c2ccccc2OCCO)[C@]12C(=O)N(C(=O)OCCOC)c1ccccc12,0.09,/,178*
C[C@@H]1CCCCO[C@H](CN(C)C(=O)CCCN(C)C)[C@@H](C)CN([C@H](C)CO)C(=O)c2cc(NS(=O)(=O)c3ccccc3)ccc2O1,4.9*,1,-17
C[N+]1(C)CCCC(OC(=O)C(O)(c2ccccc2)c2ccccc2)C1 (stereo not given),8.9*,5,-11
N=C1S/C(=C/c2ccccc2)C(=O)N1c1nonc1N,0.52,-7,46
O=C1O[C@H](c2ccccc2)[C@H](c2ccccc2)N2[C@H]1[C@@H](C(=O)O)[C@]1(C(=O)Nc3ccccc31)[C@H]2c1ccccc1OCCO,0.29,/,13
CC1CC(=O)c2c(ccc3c2C(=O)c2c(O[C@@H]4O[C@@H](C)[C@H](O)[C@@H](O)[C@H]4O)cccc2C3=O)C1 (stereo not given in full),-0.46,1,-2
CN(C)CCCn1cc(C2=C(c3c[nH]c4ccccc34)C(=O)NC2=O)c2ccccc21,0.61,/,81*
COc1ccc(CC(=O)NCC(C)C)cc1,-0.17,2,4
COc1ccccc1C(=O)N1CCN(c2ccc([N+](=O)[O-])c(NCc3ccco3)c2)CC1,/,-4,55
C=C1C(=O)OC2/C=C(\CO)C(OC(C)=O)C/C=C(/C)CC(OC(=O)/C(C)=C\CO)C12 (stereo not given),4.7*,-6,53
C[C@H](CO)N1C[C@H](C)[C@@H](CN(C)Cc2ccc(-c3ccccc3)cc2)Oc2c(NC(=O)CCCCCC(=O)Nc3ccccc3N)cccc2C1=O,-0.2,-2,117*
Cc1ccc(S(=O)(=O)N[C@@H](Cc2ccccc2)C(=O)CCl)cc1,0.84,/,79*
